Bioassay records as filed in PubChem.
Tgondii IFNg = blocks Toxoplasma gondii growth in the presence of IFN-gamma; Toxoplasma gondii growth in IFN-gamma-treated host cells; active compounds read low; activity change, negative = inhibition, % (test concentration not listed); 3.8% of 69,000 active; AID 1259416; in the data active = activity change below about -70%, passing the limit was not always enough;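 also: host cells are HeLa cells infected with Toxoplasma gondii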
* marks the source's active call; other numbers are inactive results; i = inactive; ! = not active in a repeat. This is one part of a sample in which hits are shown more often than they occur.

SMILES | Tgondii IFNg
C=C1c2cccc(O)c2C(=O)C2C(=O)[C@]3(O)C(=O)C(C(N)=O)C(=O)[C@@H](N(C)C)[C@@H]3[C@@H](O)[C@H]12 (stereo partly drawn) | -72*!
Cc1ccc(CSc2nnc3c(n2)[nH]c2ccc(Br)cc23)cc1 | -80*
Cc1ccccc1C1CC(=O)c2cnc3[nH]n(-c4ccccc4)c(=O)c3c2C1 (stereo not drawn) | -91*
Cc1ccc(C(=O)N2CCC3(CC(Oc4cccnc4)CO3)C2)cc1 (stereo not drawn) | 0
COc1cccc(S(=O)(=O)Nc2ccc3c(c2)C(=O)N(C)C[C@@H](OC)[C@@H](C)CN(Cc2ccccc2F)[C@H](C)CO3)c1 | -53
CCN1c2cc(C)ccc2-n2cccc2C12CCN(S(=O)(=O)c1ccc(C(C)C)cc1)CC2 | -28
CCc1cc(-c2cccc(NC(C)=O)c2)nc(N2CCOCC2)n1 | -26
N[C@@H]1CC[C@@H](NC(=O)c2cc(C(F)(F)F)[nH]n2)C1 | 2
CCOc1ccc(-c2csc(-n3nc(C(F)(F)F)cc3-c3ccc(OCC)cc3)n2)cc1 | -54
Cc1nccc(-c2nn(-c3ccc(F)cc3)ccc2=O)n1 | 52
O=C(CCc1ccccc1)Nc1ccccc1C(F)(F)F | 30
CCOc1ccc(CNC(=O)c2nc(Nc3ccc(CC)cc3)c3ccccc3n2)cc1 | 44
CCc1ccccc1NC(=O)N1CCc2nc(-c3ccc(OC)c(OC)c3)sc2C1 | 46
O=C(NCCc1csc(-c2cccc(F)c2)n1)c1cccc(Br)c1 | -81*
Cc1cc(S(=O)(=O)NCCc2sc(-c3cccc(F)c3)nc2C)ccc1F | -33
Cc1nc2ccc(C(=O)N3CCN(Cc4ccccc4F)C[C@@H]3C(C)C)cc2[nH]1 | 20
CN(C)c1ncnc2c1CCN(C(=O)c1cn[nH]c1-c1cccc(F)c1)C2 | -24
OC(CSc1cccs1)CN1CCN(C(c2ccccc2)c2ccccc2)CC1 (stereo not drawn) | -94*
Cc1nnc(Sc2c(N)n(C)c(=O)[nH]c2=O)s1 | 3
c1ccc(Nc2ccc3c(C4CCCN4Cc4cccnc4)nnn3c2)cc1 (stereo not drawn) | -5
O=C(O)CN1C[C@H]2CN(Cc3cccc(F)c3)C(=O)[C@H]2C1 | -20
Cc1ccc(CN2CCN(c3ncc(C)c(N(C)C)n3)CC2=O)cc1 | -85*
CC(=O)Nc1ccc(Cl)c(C(=O)NCC(c2cccs2)N(C)C)c1 (stereo not drawn) | -4
COc1cccc(Cn2nc(C(=O)NC3CC3)c3c2CCN(C(=O)c2ccc(-c4ccco4)cc2)C3)c1 | 12
FC(F)(F)Oc1ccc(Nc2n[nH]c(=S)s2)cc1 | -92*
SMILES | Tgondii IFNg
Cn1cc(CN(Cc2ccccc2)Cc2ccncc2)c2cc(F)ccc21 | 79
OCCNc1ncnc2ccc(-c3cccc4[nH]ccc34)cc12 | -57
Cc1cccc(OCC(=O)Nc2ccc(-c3nc(-c4ccccc4)co3)cc2)c1C | -12
CCN1CCn2c(-c3ccccc3)cnc2C12CCN(C(=O)c1cscn1)CC2 | -48
COc1ccc(Br)cc1CNC(=O)c1nc(Nc2ccc(F)cc2)c2ccccc2n1 | -33
C[C@@H]1CN([C@H](C)CO)C(=O)CCCn2nncc2CO[C@H]1CN(C)C(=O)c1ccc(N2CCN(C)CC2)cc1 | -26
CN(C)c1cc(NCC2CCC3(COCCN(C(N)=O)C3)O2)ncn1 (stereo not drawn) | 140
CN(C)C(=O)N1C[C@@H]2OCCN(CCN3CCCC3)[C@H]2C1 | 6
CN(C)CCN1C(=O)c2cccc3cc(N)cc(c23)C1=O | -77*
CCN1c2ccc(C)cc2C(=O)NC12CCN(C(=O)c1ccc(C)cc1C)CC2 | -37
CCc1ccc(S(=O)(=O)N2CCC3(CC2)c2cccn2-c2ccc(C)cc2N3CC)cc1 | -65
COc1ccc(CC(=O)Nc2ccc(-c3nc(Cn4nc(C)cc4C)c(C)o3)cc2)cc1 | -33
O=C(c1cccc(F)c1)N1CCC(O)(c2cccnc2F)CC1 | -6
CC(c1cccc(-c2ccc[nH]c2=O)c1)N1CCCC1 (stereo not drawn) | 3
O=C(Nc1cc(F)ccc1F)c1c(O)c2cccnc2n(-c2ccc(F)cc2)c1=O | 138
CCN(CC)CCCNC(=O)c1ccc(-c2nc(CN3CCN(c4ccccc4)CC3)c(C)o2)cc1 | -104*
CN(Cc1ccsc1)c1cc(N2CCOCC2)nc(N)n1 | 8
Cc1ccc(-c2noc(-c3c(O)c4ccc(F)cc4[nH]c3=O)n2)cc1 | 7
CCOc1ccc(N(Cc2nc(-c3ccccc3OC)oc2C)S(=O)(=O)c2ccccc2)cc1 | -51
CCCCN(Cc1ccc(C(=O)NO)cc1)C(=O)Nc1ccccc1 | -85*
COc1cc2ncnc(Nc3cccc(O)c3)c2cc1OC | -25
COc1ccc(-c2ccccc2C(N)=O)c(C)c1 | 2
CCCc1nc(CNC2CCc3ccc(OC)cc3C2)cs1 (stereo not drawn) | -7
